# Experimental data published in the supplement of paper PMC9023506.
# Counter-ions that a name gives are not always drawn.
# Columns and labels:
# Conditions in all cases: 10 µM; exposure time: 3 h pre-incubation + 3 h imaging
# [1] = system: Danio rerio larvae (5 dpf); experiment: optomotor response to red moving lines, difference vs DMSO (percentage points (treated minus DMSO)); higher = more of the behaviour than the DMSO vehicle control
# Outline: (§1)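 5-dpf wild-type zebrafish larvae in 96-well ProxiPlates were exposed to library drugs at 10 µM (diluted 1000× from DMSO stocks into egg water). There were 48 larvae per drug, exposed 3 h before and 3 h during imaging at 28.5 °C. Images taken every 6 s covered a 3-h program of rest, moving coloured lines and acoustic pulses, and an ImageJ macro scored movement and upper-half location. Each behaviour score is the treated-group mean minus the DMSO vehicle mean, in percentage points.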
# [2] = system: Danio rerio larvae (5 dpf); experiment: activity during period 15 (no stimuli), difference vs DMSO (percentage points (treated minus DMSO)); higher = more of the behaviour than the DMSO vehicle control
# Outline: as §1
# [3] = system: Danio rerio larvae (5 dpf); experiment: activity during first hour (no stimuli), difference vs DMSO (percentage points (treated minus DMSO)); higher = more of the behaviour than the DMSO vehicle control
# Outline: as §1
# [4] = system: Danio rerio larvae (5 dpf); experiment: excitability to 1-s acoustic pulses, difference vs DMSO (percentage points (treated minus DMSO)); higher = more of the behaviour than the DMSO vehicle control
# Outline: as §1
# [5] = system: Danio rerio larvae (5 dpf); experiment: optomotor response to blue moving lines, difference vs DMSO (percentage points (treated minus DMSO)); higher = more of the behaviour than the DMSO vehicle control
# Outline: as §1
# [6] = system: Danio rerio larvae (5 dpf); experiment: startle response to 20-s acoustic pulses, difference vs DMSO (percentage points (treated minus DMSO)); higher = more of the behaviour than the DMSO vehicle control
# Outline: as §1
# [7] = system: Danio rerio larvae (5 dpf); experiment: habituation to 1-s acoustic pulses, difference vs DMSO (percentage points (treated minus DMSO)); higher = more of the behaviour than the DMSO vehicle control
# Outline: as §1
# [8] = system: Danio rerio larvae (5 dpf); experiment: optomotor response to fast red moving lines, difference vs DMSO (percentage points (treated minus DMSO)); higher = more of the behaviour than the DMSO vehicle control
# Outline: as §1
# [9] = system: Danio rerio larvae (5 dpf); experiment: optomotor response to green moving lines, difference vs DMSO (percentage points (treated minus DMSO)); higher = more of the behaviour than the DMSO vehicle control
# Outline: as §1
structure (smiles),measurement,setting,value
CS(=O)(=O)CCNCc1ccc(-c2ccc3ncnc(Nc4ccc(OCc5cccc(F)c5)c(Cl)c4)c3c2)o1 [Lapatinib],optomotor response to red moving lines,[1],0.000688
same,activity during period 15,[2],-13.3
same,activity during first hour,[3],-5.32
NS(=O)(=O)Cc1noc2ccccc12 [Zonisamide],excitability to 1-s acoustic pulses,[4],2.79
same,activity during first hour,[3],3.75
same,optomotor response to blue moving lines,[5],3.89
CN1CCN2c3ncccc3Cc3ccccc3C2C1 (configuration not stated) [Mirtazapine],optomotor response to red moving lines,[1],-3.88
same,activity during first hour,[3],11.7
same,startle response to 20-s acoustic pulses,[6],-5.94
Cc1cccc(C)c1OCC(C)N (configuration not stated) [Mexiletine hydrochloride],habituation to 1-s acoustic pulses,[7],5.97
same,optomotor response to red moving lines,[1],3.43
same,activity during first hour,[3],4.51
same,optomotor response to blue moving lines,[5],7.61
CCOc1cc(CC(=O)N[C@@H](CC(C)C)c2ccccc2N2CCCCC2)ccc1C(=O)O [Repaglinide],excitability to 1-s acoustic pulses,[4],9.31
same,activity during period 15,[2],-1.47
same,activity during first hour,[3],5.41
same,optomotor response to blue moving lines,[5],-2.55
same,optomotor response,[8],-12.1
CCCN(CCC)S(=O)(=O)c1ccc(C(=O)O)cc1 [Probenecid],activity during first hour,[3],-2.71
CCC(=O)O[C@]1(C(=O)SCF)[C@H](C)C[C@H]2[C@@H]3C[C@H](F)C4=CC(=O)C=C[C@]4(C)[C@@]3(F)[C@@H](O)C[C@@]21C [Fluticasone propionate],activity during period 15,[2],8.18
same,activity during first hour,[3],7.17
same,optomotor response to blue moving lines,[5],-10.1
COc1c(C)c2c(c(O)c1C/C=C(\C)CCC(=O)OCCN1CCOCC1)C(=O)OC2 [Mycophenolate mofetil],activity during first hour,[3],-1.93
CC(C)Nc1cccnc1N1CCN(C(=O)c2cc3cc(NS(C)(=O)=O)ccc3[nH]2)CC1 [Delavirdine mesylate],optomotor response to red moving lines,[1],-0.668
same,activity during first hour,[3],-1.59
C#CCN[C@@H]1CCc2ccccc21 [Rasagiline mesylate],activity during first hour,[3],4.92
same,optomotor response to blue moving lines,[5],15.8
same,startle response to 20-s acoustic pulses,[6],2.17
same,optomotor response,[8],0.354
CNS(=O)(=O)Cc1ccc2[nH]cc(CCN(C)C)c2c1 [Sumatriptan succinate],habituation to 1-s acoustic pulses,[7],-0.62
same,optomotor response to red moving lines,[1],-6.18
same,activity during first hour,[3],7.71
same,optomotor response to blue moving lines,[5],-3.13
same,optomotor response,[8],-17.2
CCCCC(=O)N(Cc1ccc(-c2ccccc2-c2nnn[nH]2)cc1)[C@H](C(=O)O)C(C)C [Valsartan],habituation to 1-s acoustic pulses,[7],2.82
same,optomotor response to red moving lines,[1],7.8
same,activity during first hour,[3],4.88
same,optomotor response to blue moving lines,[5],6.89
same,optomotor response to green moving lines,[9],4.22
same,optomotor response,[8],-0.58
Nc1ncn([C@@H]2O[C@H](CO)[C@@H](O)[C@H]2O)c(=O)n1 [5-Azacytidine],excitability to 1-s acoustic pulses,[4],-3.59
same,activity during period 15,[2],1.42
same,activity during first hour,[3],4.78
same,optomotor response to blue moving lines,[5],8.76
same,optomotor response to green moving lines,[9],1.33
C[C@]12CC[C@@H]3c4ccc(O)cc4C[C@@H](CCCCCCCCC[S+]([O-])CCCC(F)(F)C(F)(F)F)[C@H]3[C@@H]1CC[C@@H]2O (some centres not stated),optomotor response to red moving lines,[1],-3.73
same,activity during first hour,[3],7.08
same,optomotor response to blue moving lines,[5],6.07
same,startle response to 20-s acoustic pulses,[6],0.769
CCCCC1=NC2(CCCC2)C(=O)N1Cc1ccc(-c2ccccc2-c2nnn[nH]2)cc1 [Irbesartan],habituation to 1-s acoustic pulses,[7],1.51
same,optomotor response to red moving lines,[1],-7.57
same,activity during first hour,[3],3.29
O=C(c1ccc(OCCN2CCCCC2)cc1)c1c(-c2ccc(O)cc2)sc2cc(O)ccc12 [Raloxifene hydrochloride],habituation to 1-s acoustic pulses,[7],1.64
same,activity during first hour,[3],-5.98
same,optomotor response to blue moving lines,[5],-2.86
same,optomotor response to green moving lines,[9],-7.74
same,optomotor response,[8],-14.5
CC(C)C(=O)Nc1ccc([N+](=O)[O-])c(C(F)(F)F)c1 [Flutamide],excitability to 1-s acoustic pulses,[4],-5.4
same,activity during period 15,[2],-0.963
same,activity during first hour,[3],-9.59
same,optomotor response to blue moving lines,[5],-17.2
same,optomotor response,[8],-21.1
CN(CCOc1ccc(CC2SC(=O)NC2=O)cc1)c1ccccn1 (configuration not stated) [Rosiglitazone],optomotor response to red moving lines,[1],-2.8
same,activity during first hour,[3],2.2
same,optomotor response to green moving lines,[9],1.76
C[C@H]1O[C@H](O[C@H]2[C@H](O)[C@@H](O)[C@@H](O[C@H]3[C@H](O)[C@@H](O)C(O)O[C@@H]3CO)O[C@@H]2CO)[C@H](O)[C@@H](O)[C@@H]1N[C@H]1C=C(CO)[C@@H](O)[C@H](O)[C@H]1O (some centres not stated) [Acarbose],excitability to 1-s acoustic pulses,[4],-4.01
same,optomotor response to red moving lines,[1],6
same,activity during period 15,[2],1.42
same,activity during first hour,[3],-0.41
same,optomotor response to blue moving lines,[5],15.5
OC(CNCC(O)C1CCc2cc(F)ccc2O1)C1CCc2cc(F)ccc2O1 (configuration not stated) [Nebivolol hydrochloride],optomotor response to red moving lines,[1],-16.2
same,activity during first hour,[3],4.97
same,optomotor response to green moving lines,[9],-4.67
same,optomotor response,[8],-19.6
Nc1nc2[nH]cc(CCc3ccc(C(=O)N[C@@H](CCC(=O)O)C(=O)O)cc3)c2c(=O)[nH]1 [Pemetrexed],activity during first hour,[3],1.38
CCOc1ccccc1OCCN[C@H](C)Cc1ccc(OC)c(S(N)(=O)=O)c1 [Tamsulosin hydrochloride],activity during period 15,[2],2.6
same,activity during first hour,[3],7.36
same,optomotor response to blue moving lines,[5],2.91
CC(CCc1ccc(O)cc1)NCCc1ccc(O)c(O)c1 (configuration not stated) [Dobutamine hydrochloride],optomotor response to red moving lines,[1],5.06
same,activity during first hour,[3],-1.97
same,optomotor response to blue moving lines,[5],-11.2
same,optomotor response,[8],-7.53
O=C1CCc2cc(OCCCCc3nnnn3C3CCCCC3)ccc2N1 [Cilostazol],habituation to 1-s acoustic pulses,[7],-0.365
same,activity during first hour,[3],10.3
same,optomotor response to blue moving lines,[5],6.53
same,optomotor response to green moving lines,[9],3.44
same,startle response to 20-s acoustic pulses,[6],2.19
COc1ccc(Cl)cc1C(=O)NCCc1ccc(S(=O)(=O)NC(=O)NC2CCCCC2)cc1 [Glibenclamide],excitability to 1-s acoustic pulses,[4],-0.0554
same,optomotor response to red moving lines,[1],10.2
same,activity during first hour,[3],1.18
same,optomotor response,[8],-19.5
CCCCCCCCc1ccc(CCC(N)(CO)CO)cc1,optomotor response to red moving lines,[1],2.93
same,activity during first hour,[3],-17.7
CC(C)C(=O)OCC(=O)[C@@]12O[C@H](C3CCCCC3)O[C@@H]1C[C@H]1[C@@H]3CCC4=CC(=O)C=C[C@]4(C)[C@H]3[C@@H](O)C[C@@]12C [Ciclesonide],activity during period 15,[2],-5.84
same,activity during first hour,[3],-9.57
same,optomotor response to blue moving lines,[5],-2.62
same,startle response to 20-s acoustic pulses,[6],-4.94
CN(C)C(=N)NC(=N)N [Metformin hydrochloride],excitability to 1-s acoustic pulses,[4],4.58
same,optomotor response to red moving lines,[1],17.8
same,activity during first hour,[3],-6.37
same,startle response to 20-s acoustic pulses,[6],-1.12
same,optomotor response,[8],10.2
